GBA mod = human lysosomal glucosylceramidase modulation; Potency, µM; 1.1% of 48,000 active; AID 360; P04062; purified enzyme, resorufin glucoside fluorescence (screen aimed at inhibitors), 20 min; in the data active = potency below about 15 µM; inconclusive = mostly about 16 µM to 33 µM;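 also: potency is read from the fitted curve at half-maximal effect; the screen sought inhibitors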
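Normal human glucocerebrosidase (0.2 nM final) was assayed with resorufin β-D-glucopyranoside (30 uM final) in 50mM citric acid/KH2PO4, 10mM sodium taurocholate, 0.01% tween-20, pH 5.9. Compounds were titrated; fluorescence (Ex 548, Em 600) read after 20 min at RT.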
HSD17B inh = inhibitors of human HSD17B10 dehydrogenase; recombinant HSD17B10, NADH fluorescence kinetic; Potency, µM (titrated, usually from 57.1 µM), without a hit: at the top dose activity change, negative = inhibition, most hits filed as inhibitors; 7.6% of 75,000 active;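 also: the protocol describes HADH2 (HSD17B10) and not the HSD17B4 of the title; potency is read from the fitted curve at half-maximal effect; % is scaled to controls: 0 for no effect and ±100 for the full control effect; nearly all actives have a fitted effect of over 70% in size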
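His-tagged E. coli-expressed HADH2 at 20 nM in 100 mM Tris-HCl pH 9.0 with 0.01 % Tween-20, preincubated 15 min with compound at room temperature. Reaction with 1 mM NAD+ and 90 uM beta-hydroxybutyryl coenzyme A; NADH fluorescence (360/450 nm) read kinetically over 4 min, last minus first point.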
A350 fluor = A350 region autofluorescence. max dye-equivalent concentration, M. 11% of 59,000 active. Compound autofluorescence, 340/450 nm, Alexa 350 dye-equivalents; hits give high values; in the data active = max dye-equivalent concentration above about 10 nM; inconclusive = mostly about 1.1 nM to 9.6 nM
4MU fluor = compounds fluorescent in 4-MU spectral region; compound autofluorescence, 340/450 nm, 4-MU equivalents; hits give high values; max dye-equivalent concentration, M; 11% of 59,000 active; in the data active = max dye-equivalent concentration above about 10 nM; inconclusive = mostly about 1.1 nM to 9.6 nM
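Intrinsic fluorescence at 340/450 nm (ex/em) was read after 15 min at room temperature in pH 8.0, 100 mM Tris. Each compound concentration expressed as 4-MU-equivalent concentration from a six-point 4-MU standard series on each plate.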
AID923 = qHTS Assay for Allosteric/Competitive Inhibitors of Caspase-1: Spectroscopic Profiling in AFC Spectral Region; compound fluorescence, AFC spectral region (405/520 nm); Potency, µM (highest dose often 57.5 µM), without a hit: at the highest dose fluorescence increase, hits mostly activators; 1.1% of 75,000 active; AID 923, 2007; also: potency is read from the fitted curve at half-maximal effect; 0% is about no effect
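Compound autofluorescence profiled at 405 nm ex/520 nm em during kinetic caspase 1 run (50 nM enzyme, 5 uM Ac-WEHD-AFC, HEPES pH 7.5, 10 mM DTT). Titration up to 57 uM; baseline from regression intercept, normalized to AFC standard curve.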
HADH2 inhib = blocks human hydroxyacyl-CoA dehydrogenase type II | 3.4% of 73,000 active | Q99714 | AID 886 | recombinant HADH2, NADH fluorescence, beta-hydroxybutyryl-CoA | Potency, µM (highest dose often 57.1 µM), without a hit: at the highest dose activity change, negative = inhibition, usual class: inhibitors; also: potency is read from the fitted curve at half-maximal effect; % is scaled to controls: 0 for no effect and ±100 for the full control effect; nearly all actives have a fitted effect of over 60% in size
Target sequence (Q99714 whole entry, looked up, one chain of several): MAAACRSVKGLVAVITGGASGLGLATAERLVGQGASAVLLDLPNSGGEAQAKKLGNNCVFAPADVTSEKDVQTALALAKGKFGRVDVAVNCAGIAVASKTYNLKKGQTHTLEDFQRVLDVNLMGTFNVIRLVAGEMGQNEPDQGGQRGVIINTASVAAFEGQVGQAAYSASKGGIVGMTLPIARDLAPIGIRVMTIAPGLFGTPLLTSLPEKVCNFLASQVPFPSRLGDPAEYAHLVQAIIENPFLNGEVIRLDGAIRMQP
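20 nM HADH2 + cpd, 15 min RT; add 1 mM NAD+/90 uM beta-hydroxybutyryl-CoA; kinetic fluorescence 360/450 nm, 4 min. Tris-HCl pH 9.0, 0.01% Tween-20.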
An asterisk follows results filed as active; [ ] = remark or other dose. Only some compounds are listed: those with a hit (about 13% of all), similar ones and a draw of the others. Unless noted, calls follow the shape of the dose curve; as a rule, active = well fitted curve in the direction sought with a large enough effect; inconclusive = small, poorly fitted or top-dose-only effect, or another doubt; inactive = no such curve, though single readings can be large; an effect the other way counts as inactive or inconclusive.

For N#Cc1c(NCCN)nc(NCc2ccccc2)c2c1CCN(Cc1ccccc1)C2 the results were A350 fluor 4.34e-08M* and 4MU fluor 2.63e-08M*.
Screening N[C@@H](Cc1cc(CP(=O)(O)O)cc(-c2ccccc2Cl)c1)C(=O)O returned HSD17B inh 31.6µM*, AID923 -1.4% and HADH2 inhib 8.1%.
`CCOC(=O)N1CCC(Nc2nc3ccccc3n3nnnc23)CC1` gave GBA mod >76.9, HSD17B inh 12.6µM*, A350 fluor 1.46e-08M*, 4MU fluor 1.05e-08M*, AID923 2.6% and HADH2 inhib inconclusive.
CC(=O)N1CCN(c2nc(CC(C)C)c3c(c2C#N)CCC3)CC1 was read as A350 fluor 8.01e-08M* and 4MU fluor 7.14e-08M*.
`CCOC(=O)CSC1=Nc2ccccc2C2=NC(CC(=O)NCc3ccc4c(c3)OCO4)C(=O)N12` (stereo not given) gave GBA mod >76.9, HSD17B inh -11.3%, A350 fluor 1.06e-08M*, 4MU fluor 1.07e-08M*, AID923 0.9% and HADH2 inhib -16.0%.
Screening C[N+](C)(C)[C@H](Cc1c[nH]c(=S)[nH]1)C(=O)O returned HSD17B inh 0.9%[11.4 µM], A350 fluor inactive, 4MU fluor inactive, AID923 2.6%[11.5 µM] and HADH2 inhib 2.2%[11.4 µM].
Screening Cc1sc2nc(C(C)Nc3ccccc3N3CCOCC3)[nH]c(=O)c2c1C (stereo not given) returned HSD17B inh -0.3%, A350 fluor inconclusive, 4MU fluor inconclusive, AID923 5.2% and HADH2 inhib -10.7%.
Screening Cc1c(N=Cc2ccc(-c3ccc(Cl)cc3)o2)c(=O)n(-c2ccccc2)n1C returned GBA mod >76.9, HSD17B inh 7.2%, A350 fluor inactive, 4MU fluor inactive, AID923 -2.1% and HADH2 inhib -9.1%.
Screening CCOc1ccc2[nH]c(=O)c(CN(Cc3ccc(F)cc3)C(=O)c3ccco3)cc2c1 returned GBA mod >76.9, HSD17B inh 31.6µM*, A350 fluor 5.03e-08M*, 4MU fluor 6.29e-08M*, AID923 -0.8% and HADH2 inhib -8.5%.
`COc1cc(S(=O)(=O)N(C)C)ccc1F` gave GBA mod >76.9, HSD17B inh 5.4%, A350 fluor 1.99e-08M*, 4MU fluor 1.86e-08M*, AID923 -0.5% and HADH2 inhib 2.0%.
Screening Cn1c(NCCCO)nc2c(c1=O)C1(CCCCC1)Cc1ccccc1-2 returned HSD17B inh 25.1µM*, A350 fluor 1.1e-07M*, 4MU fluor 1.28e-07M*, AID923 0.9% and HADH2 inhib 31.6µM*.
`COC(=O)C/C=C\[C@@H](C)[C@@H](/C=N\OC[C@@H](O)[C@H]1O[C@H]2OC(C)(C)O[C@H]2[C@@H]1O)OC` gave HSD17B inh 3.8%[11.4 µM], AID923 -1.8%[11.5 µM] and HADH2 inhib -0.6%[11.4 µM].
For COC(=O)[C@@]1(Cc2ccc(F)cc2)[C@H]2c3cc(C(=O)N(C)C)n(CCc4ccc(O)c(O)c4)c3C[C@H]2CN1C(=O)c1ccccc1 the results were HSD17B inh 31.6µM*, AID923 -2.1% and HADH2 inhib 15.8µM*.
O=C(Nc1ccc2c(c1)nc1n2CCN(C2CCCCC2)C1)c1ccco1 was read as GBA mod inactive, HSD17B inh 31.6µM*, A350 fluor inconclusive, 4MU fluor inconclusive, AID923 13.4% and HADH2 inhib -6.2%.
`Clc1ccc(/C=C\c2nc(Cl)c(-c3ccc(Cl)cc3)c(Cl)n2)cc1` gave HSD17B inh inconclusive, A350 fluor inconclusive, 4MU fluor 1.09e-08M*, AID923 0.9%[11.5 µM] and HADH2 inhib 17.7%[11.4 µM].
`COc1ccc2[nH]c(=O)c(CN(CCN3CCCC3)C(=O)Nc3ccccc3Cl)cc2c1` gave HSD17B inh 25.1µM*, A350 fluor 2.48e-07M*, 4MU fluor 2.5e-07M*, AID923 0.6% and HADH2 inhib -10.2%.
Screening N=c1n(CCO)c2ccccc2n1Cc1ccc(Cl)cc1 returned GBA mod inconclusive, HSD17B inh 9.2%, A350 fluor inactive, 4MU fluor inactive, AID923 -1.8% and HADH2 inhib -4.0%.
Screening Cc1nn(CCC(=O)O)c2nc(-c3cccnc3)cc(C(F)(F)F)c12 returned GBA mod >76.9, HSD17B inh 25.1µM*, A350 fluor 1.14e-07M*, 4MU fluor 1.19e-07M*, AID923 0.1% and HADH2 inhib 25.1µM*.
For Cc1cccc(CNc2ncnc3ccc(-c4ccc5c(c4)OCO5)cc23)c1 the results were HSD17B inh 25.1µM*, A350 fluor inactive, 4MU fluor inactive, AID923 -0.1% and HADH2 inhib inconclusive.
Screening Cc1ccc2cc(CN(CC3CCCO3)C(=O)c3ccco3)c(=O)[nH]c2c1C (stereo not given) returned GBA mod >76.9, HSD17B inh -3.3%, A350 fluor inactive, 4MU fluor inactive, AID923 0.6% and HADH2 inhib -0.6%.
For Cc1csc(OCc2ccc(C#N)cc2)n1 the results were GBA mod >76.9, HSD17B inh -9.0%, A350 fluor 1.05e-08M*, 4MU fluor inconclusive, AID923 -1.2% and HADH2 inhib 8.5%.
For Cc1cc(C)nc(NS(=O)(=O)c2ccc(NC(=O)c3ccc4c(c3)OCO4)cc2)n1 the results were HSD17B inh 4.6%, AID923 1.1% and HADH2 inhib 0.2%[11.4 µM].
Screening NC(=O)NC1NC(=O)NC1=O (stereo not given) returned HSD17B inh -0.5% and AID923 1.9%.
`CCOC(=O)c1cnn(CCOC(=O)Cc2cccs2)c1NC(=O)Cc1cccs1` gave HSD17B inh 1.3%, A350 fluor inactive, 4MU fluor inactive, AID923 0.4% and HADH2 inhib -23.0%.
`CC(C)Cc1nc(N2CCN(C(=O)c3ccco3)CC2)c(C#N)c2c1CCC2` gave A350 fluor 3.02e-08M* and 4MU fluor 2.64e-08M*.
For Cc1ccc(C2C(C(=O)c3cc4ccccc4o3)=C(O)C(=O)N2CCCN(C)C)cc1 (stereo not given) the results were A350 fluor inactive and 4MU fluor inactive.
`COC(=O)c1cnn2c(C)c(Cc3cccc(F)c3)c(C)nc12` gave HSD17B inh 25.1µM*, AID923 -1.8% and HADH2 inhib 20µM*.
Screening Nc1nc(=O)n(C2OC(CO)C(O)C2O)cc1Cl (stereo not given) returned HSD17B inh 1.2% and AID923 0.1%.
Screening O=c1c(-c2ccc(F)c(F)c2)nc2cncnc2n1C1CC1 returned HSD17B inh 3.6%, A350 fluor inactive, 4MU fluor inactive, AID923 2.7% and HADH2 inhib -7.3%.
For NC1=N[C@H](c2ccc(Cl)cc2)N(c2ccc(S(N)(=O)=O)cc2)C(N)=N1 the results were HSD17B inh 7.7%[11.4 µM], A350 fluor inactive, 4MU fluor inactive, AID923 -0.7%[11.5 µM] and HADH2 inhib 12.9%[11.4 µM].
Cc1ccc(C)c(NS(=O)(=O)c2c(C)nn(C)c2C)c1 was read as GBA mod >76.9, HSD17B inh -16.1%, A350 fluor 5.61e-08M*, 4MU fluor 5.06e-08M*, AID923 0.2% and HADH2 inhib -3.5%.

From PubChem
